SENP8 block-1 – human SENP8 protease inhibitors, primary screen, biochemical, fluorescence, Nedd8 protein substrate, uHTS; recombinant SENP8; inhibition, % at 20 µM; 360,000 tested, 0.64% active; AID 602440, 2012; in the data active means inhibition mostly above about 40%, no sharp cut-off; inactive means mostly below about 27%
Target sequence (Q96LD8 whole entry, looked up): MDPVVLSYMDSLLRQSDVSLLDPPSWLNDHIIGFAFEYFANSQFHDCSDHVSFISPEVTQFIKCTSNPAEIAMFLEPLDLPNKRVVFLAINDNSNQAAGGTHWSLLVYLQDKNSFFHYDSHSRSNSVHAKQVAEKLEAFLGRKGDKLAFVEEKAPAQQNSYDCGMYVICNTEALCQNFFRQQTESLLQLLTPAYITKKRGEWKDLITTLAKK
SENP6 block – SENP6 protease inhibitors, primary screen, biochemical, luminescence, uHTS; Recombinant SENP6 catalytic domain, aminoluciferin luminescence; inhibition, % at 10 µM; 330,000 tested, 1.8% active; AID 2599, 2010;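 active means inhibition above about 50% at the single tested dose, limit read from the data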;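 further: plate controls were DMSO wells with enzyme for no effect and DMSO wells lacking enzyme for full effect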
HSP90 inh – HSP90 inhibitors, primary screen, cell lysate, luminescence. inhibition, % at 5.6 µM. AID 1789, 2009. 290,000 tested, 0.91% active. Rabbit reticulocyte lysate, luciferase refolding luminescence, 3 h;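 active means inhibition above the screen-wide mean plus 3 SD, computed separately per campaign, cut at about 16% in these data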;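 further: 0% = DMSO wells and 100% = 60 µM geldanamycin wells; inhibitors lower the luminescence because luciferase stays unfolded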
Platelet DG rel – inhibitors of platelet dense granule secretion, primary screen, cell-based, MLPCN, human platelets; human platelet-rich plasma, SFLLRN dense granule ATP release, luminescence; AID 1663, 2009; 300,000 tested, 0.22% active; inhibition, %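 (compounds screened at 7.5 µM in platelet-rich plasma)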;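 active means mean replicate score, as percent of positive control, at or above 50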
SENP7 inh – SENP7 protease inhibitors, primary screen, biochemical, luminescence, uHTS. Sentrin-specific protease 7 (Homo sapiens), Q9BQF6. recombinant SENP7, Z-RLRGG-aminoluciferin luminescence, 40 min. inhibition, % at 5 µM. 330,000 tested, 1.5% active. AID 434973, 2010;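 active means inhibition above about 50% at the single test dose, limit read from the data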;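 further: plate controls were DMSO with enzyme for no effect and no enzyme buffer wells for full effect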
SENP8 block-2 – SENP8 protease inhibitors, primary screen, biochemical, luminescence; Sentrin-specific protease 8 (Homo sapiens), Q96LD8; purified SENP8, Z-RLRGG-aminoluciferin cleavage; inhibition, % at 10 µM; 330,000 tested, 1.2% active; in the data active means inhibition above about 50%
HSP90 confirm – HSP90 inhibitors, confirmation, cell lysate, luminescence | shares compounds with HSP90 inh | rabbit reticulocyte lysate, luciferase refolding luminescence, 3 h | inhibition, % at 5.9 µM | 2,300 tested, 64% active | AID 1846, 2009; in the data active means inhibition above about 18%;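 further: 0% = vehicle wells and 100% = reference inhibitor wells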
luciferase ctr – firefly luciferase inhibitors, HSP90 counter-screen, confirmation, artefact control for HSP90 inhibitor project, biochemical, luminescence, triplicate; shares compounds with HSP90 inh; purified native firefly luciferase; inhibition, % at 5.9 µM; 2,300 tested, 48% active; AID 1847, 2009;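 active means inhibition above the mean inhibition of all tested sample wells plus 3 SD, cut at about 10% in these data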;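 further: 0% = DMSO with luciferase and 100% = wells lacking luciferase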
SENP8 conf – SENP8 protease inhibitors, retest, confirmation, biochemical, luminescence, single concentration; shares compounds with SENP7 inh; Recombinant SENP8, Z-RLRGG-aminoluciferin luminescence, 60 min; inhibition, % at 12.5 µM; 6,200 tested, 40% active; AID 488912, 2010;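 active means mean inhibition across replicates above about 50%, limit read from the data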
SENP6 confirm – SENP6 protease inhibitors, confirmation, biochemical, luminescence, single concentration; shares compounds with SENP7 inh; recombinant SENP6, Z-RLRGG-aminoluciferin luminescence; inhibition, % at 12.5 µM; 6,200 tested, 58% active; AID 488915, 2010
SENP7 conf – SENP7 protease inhibitors, retest, confirmation, biochemical, luminescence, single concentration. shares compounds with SENP7 inh. recombinant SENP7, Z-RLRGG-aminoluciferin luminescence, 40 min. inhibition, % at 12.5 µM. 6,200 tested, 69% active. AID 488917, 2010
Casp3 SENP sel – caspase-3 protease inhibitors, confirmation, selectivity assay for SENP inhibitor project, biochemical, single concentration. shares compounds with SENP7 inh. purified caspase-3, Z-DEVD-aminoluciferin luminescence, 60 min. inhibition, % at 12.5 µM. 6,200 tested, 60% active;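 active means mean inhibition above about 50%, limit read from the data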;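 further: plate controls were enzyme with DMSO for no effect and wells without caspase-3 for full effect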
Target sequence (P42574 28-227 limits assumed): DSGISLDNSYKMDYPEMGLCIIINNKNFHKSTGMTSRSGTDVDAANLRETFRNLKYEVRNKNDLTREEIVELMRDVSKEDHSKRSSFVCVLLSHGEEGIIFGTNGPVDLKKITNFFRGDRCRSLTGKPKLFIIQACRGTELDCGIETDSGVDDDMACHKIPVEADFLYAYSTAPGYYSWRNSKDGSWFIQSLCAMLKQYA
SENP luc ctr – luminescence interference (SENP counter-screen); shares compounds with SENP7 inh; Pre-incubated SENP8/Z-RLRGG-aminoluciferin, luciferase luminescence interference; inhibition, % at 12.5 µM; 6,200 tested, 39% active; AID 488919;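 active means mean inhibition above about 50% when retested at one dose, limit read from the data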;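 further: plate controls were DMSO wells with completed reaction for no effect and substrate without enzyme for full effect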
Active calls of the source: *; . = not tested or not shown. Most compounds without a hit are left out; they make up all but 2.8% or so of the library.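 How the source made its calls, unless noted: active means mean inhibition above about 50% in the one-dose retest (limit read from the data); inactive means the rest.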

SMILES	SENP8 block-1	SENP6 block	HSP90 inh	Platelet DG rel	SENP7 inh	SENP8 block-2	HSP90 confirm	luciferase ctr	SENP8 conf	SENP6 confirm	SENP7 conf	Casp3 SENP sel	SENP luc ctr
CCCCc1ccc(S(=O)(=O)NC2CCS(=O)(=O)C2)cc1 (stereo unspecified)	8	0	0	-9	5	6	.	.	.	.	.	.	.
CC(=O)Nc1cc2nn(-c3ccccc3)nc2cc1C	-421	78*	21*	15	77*	72*	32*	21*	26	45	87*	79*	26
COc1cccc(C(=O)Nc2cccc(NC(C)=O)c2)c1	5	4	-1	11	-5	-9	.	.	.	.	.	.	.
O=C(NCCOc1ccccc1)c1ccc2c(c1)OCO2	4	69*	48*	2	-2	50	71*	67*	50*	48	85*	80*	69*
Cc1ccc(C)c(N(C(=O)c2csnn2)C(C(=O)NC2CCCCC2)c2ccccn2)c1 (stereo unspecified)	12	0	-5	-3	4	5	.	.	.	.	.	.	.
C#CCOCCOCCOCCNc1nc(N2CCN(C(=O)[C@H](Cc3ccc(O)cc3)n3cc([C@@H](N)C(C)CC)nn3)CC2)nc(N2CCN(C(=O)[C@H](CCCCN)n3cc([C@@H](N)CC(C)C)nn3)CC2)n1 (stereo partly specified)	.	8	-1	0	5	-10	.	.	.	.	.	.	.
CC(C)(C)c1cc(NC(=O)c2ccco2)no1	9	67*	19*	37	71*	32	31*	12*	53*	57*	86*	83*	56*
C=CCc1ccc(OCc2ccc(C(=O)O)o2)c(OC)c1	8	79*	86*	7	63*	64*	83*	46*	76*	76*	94*	16	80*
Cc1ccc(/C=N/Nc2ccc(Cl)c(C(=O)O)c2)s1	-55	96*	24*	8	84*	84*	77*	37*	96*	96*	101*	50*	94*
COc1ccc(C)cc1S(=O)(=O)NC(C)c1cnn(-c2ccccn2)c1C (stereo unspecified)	6	1	-4	-3	2	11	.	.	.	.	.	.	.
Oc1cccc(C=Nc2cccc3ccccc23)c1O	-314	54*	23*	-3	17	36	3	-4	17	22	9	40	-6
O=C(Nc1ccc(N2CCCCC2)cc1)c1ccccn1	1	101*	92*	75*	100*	95*	93*	89*	95*	98*	103*	98*	76*
CC1(O)c2ccccc2C(=O)N1Cc1ccccc1 (stereo unspecified)	6	-4	2	-13	3	3	.	.	.	.	.	.	.
CCOc1ccc(NC(=O)Nc2ccccc2C(N)=O)cc1	11	98*	32*	48	100*	91*	42*	38*	95*	97*	102*	98*	32
COCCNC(=O)C1(C)CCCN(C(=O)c2ccc(C#N)cc2)C1 (stereo unspecified)	10	.	.	.	.	.	.	.	.	.	.	.	.
c1ccc2c(c1)CCN(c1nc3cc4c(cc3s1)OCCO4)C2	-340	97*	54*	3	99*	96*	73*	74*	98*	99*	102*	97*	83*
COC(=O)c1c(N)sc(C(=O)NCCc2ccccc2)c1C	-67	88*	87*	9	89*	75*	87*	82*	85*	82*	95*	89*	85*
Cc1ccc(NC(=S)c2nc3ccccc3[nH]2)cc1	17	79*	19*	0	55*	57*	23*	7	71*	78*	95*	60*	42
COc1cccc(C(=O)Oc2ccc(/C=N/Nc3ccc(C(=O)O)cc3)cc2OC)c1	-121	52*	22*	0	4	31	48*	31*	57*	50	66*	13	34
O=C(O)c1ccc(C=NN2CCCCCC2)cc1	14	.	.	.	.	.	.	.	.	.	.	.	.
CC(=O)/C(N=Nc1ccc2c(c1)OCCO2)=C(\C)O	18	79*	25*	14	82*	75*	45*	56*	81*	80*	96*	92*	60*
Cc1cc(=O)oc(C)c1C(=O)Nc1ccc2ncccc2c1	-56	-7	1	5	3	-3	.	.	.	.	.	.	.
COc1ccc(NC(=O)c2ccco2)cc1NC(=O)c1ccccc1F	6	-14	-5	8	-7	-11	.	.	.	.	.	.	.
COc1ccc(NC(=O)CCC(=O)c2cc(C)sc2C)cc1	6	-13	.	.	-8	-13	.	.	.	.	.	.	.
Cc1cc(C(=O)COC(=O)c2cccnc2Cl)c(C)n1CC1CCCO1 (stereo unspecified)	9	90*	78*	20	93*	90*	86*	82*	95*	96*	101*	98*	80*
COc1ccc(OCc2cc(C(=O)N(C)C(C)c3ccon3)no2)c(Cl)c1 (stereo unspecified)	9	15	-2	-6	3	-1	.	.	.	.	.	.	.

Screening results from PubChem.
